Results filed as inconclusive are left out. The source made the active and inactive calls. How the source made its calls, unless noted: active means hit-call score of the fitted dose curve at least 0.9, where 1 is the maximum; inactive means score below 0.9.
Tests used:
[1] = read-out: E-selectin (Homo sapiens) (UniProt P16581); test: BSK_SAg_Eselectin: BioMAP Diversity Plus: SAg Assay for Eselectin Biomarker Activity (AID 2283091); conditions: primary human HUVEC with PBMC; actives raise or lower the signal
How it was run: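 HUVEC co-cultured with PBMC, compound dosed then read at 24 h; E-selectin measured by ELISA. Activity fitted bidirectionally against DMSO as negative control and baseline.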

[2] = read-out: Monokine induced gamma interferon (MIG), CXCL9 (gene 4283); test: BSK_SAg_MIG: BioMAP Diversity Plus: SAg Assay for Monokine induced gamma interferon (MIG) Biomarker Activity (AID 2283092); conditions: primary human HUVEC with PBMC; actives raise or lower the signal
How it was run: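 Measures CXCL9 protein by ELISA in a human vascular primary-cell co-culture (umbilical vein endothelium with PBMC) 24 h after chemical addition. Activity is scored up or down from the DMSO control.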

[3] = BSK_SAg_PBMCCytotoxicity: PBMC Cytotoxicity Assessment in the BioMAP Diversity Plus: SAg Assay (AID 2283093); conditions: primary human HUVEC with PBMC;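 further: PBMC viability measured as Alamar Blue reduction fluorescence at 546/580 nm; fitted both ways against DMSO so a hit may be loss or gain of signal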;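 on AC50: PBMC superantigen activated with SEB plus TSST-1 one hour after compound addition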
How it was run: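 Alamar Blue reduction (6 h, ex/em 546/580 nm) read after 90 h culture of PBMC pre-dosed 1 h then stimulated with SEB plus TSST-1, 20 ng/mL each. Gain or loss of signal fitted relative to DMSO.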

[4] = read-out: Interleukin-8 (IL8), CXCL8 (gene 3576); test: BSK_SAg_IL8: BioMAP Diversity Plus: SAg Assay for Interleukin-8 (IL8) Biomarker Activity (AID 2283094); conditions: primary human HUVEC with PBMC; actives raise or lower the signal
How it was run: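 HUVEC/PBMC co-culture, 24 h post-dose; IL-8 by ELISA. Gain or loss of signal fitted bidirectionally vs DMSO baseline.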

[5] = BSK_SAg_Proliferation: Cell Proliferation Assessment in the BioMAP Diversity Plus: SAg Assay (AID 2283095); conditions: primary human HUVEC with PBMC;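 further: relative cell number as total protein by SRB absorbance in sub-confluent culture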
How it was run: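 HUVEC/PBMC co-culture, 96-well. TCA-fixed (10%), 0.1% SRB stain, A560 at 96 h. Protein content used as viability readout; bidirectional fitting vs DMSO control.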

[6] = BSK_SAg_SRB: Viability Assessment in the BioMAP Diversity Plus: SAg Assay (AID 2283096); conditions: primary human HUVEC with PBMC;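 further: cells read one day after compound addition; hits may be either gain or loss of signal compared with DMSO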
How it was run: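 SRB absorbance at 560 nm served as the viability read-out. Cells (HUVEC plus peripheral blood mononuclear cells) were TCA-fixed and stained 24 h post-dosing; activity fitted in both directions against DMSO controls.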

[7] = molecular target: human CYP19A1, CYP19A1 (gene 1588) (UniProt P11511); test: NVS_ADME_hCYP19A1: NovaScreen (NVS) CYP450-related Enzyme Activity (ADME) Assay for human CYP19A1 (AID 2283098; active means hit-call score of the fitted dose curve at least 0.9, where 1 is the maximum;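 on AC50: potency for inhibitors seen as loss of fluorescent enzyme signal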)
Chain of human CYP19A1, CYP19A1 (gene 1588) (P11511 whole entry, looked up): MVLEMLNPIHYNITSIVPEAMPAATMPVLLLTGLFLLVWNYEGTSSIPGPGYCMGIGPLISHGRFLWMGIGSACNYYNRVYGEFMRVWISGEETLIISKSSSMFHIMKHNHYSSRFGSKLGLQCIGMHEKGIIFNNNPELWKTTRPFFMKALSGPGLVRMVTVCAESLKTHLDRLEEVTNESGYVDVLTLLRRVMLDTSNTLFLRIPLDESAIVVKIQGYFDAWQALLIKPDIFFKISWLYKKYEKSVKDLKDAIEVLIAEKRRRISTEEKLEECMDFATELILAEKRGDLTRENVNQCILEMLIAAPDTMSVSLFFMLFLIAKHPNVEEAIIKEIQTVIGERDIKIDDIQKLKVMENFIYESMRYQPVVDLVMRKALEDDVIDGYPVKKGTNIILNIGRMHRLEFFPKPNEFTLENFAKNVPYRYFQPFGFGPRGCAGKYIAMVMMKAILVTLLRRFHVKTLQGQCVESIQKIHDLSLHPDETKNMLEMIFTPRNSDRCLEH
How it was run: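 Primary testing was in duplicate at a single 10 uM concentration, with actives followed up in concentration-response series. Fluorescence read-out of recombinant enzyme activity at 0.5 h, cell-free. Acetonitrile was the negative-control baseline.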

[8] = molecular target: human CYP2B6, CYP2B6 (gene 1555) (UniProt P20813); test: NVS_ADME_hCYP2B6: NovaScreen (NVS) CYP450-related Enzyme Activity (ADME) Assay for human CYP2B6 (AID 2283101; active means hit-call score of the fitted dose curve at least 0.9, where 1 is the maximum)
Chain of human CYP2B6, CYP2B6 (gene 1555) (P20813 whole entry, looked up): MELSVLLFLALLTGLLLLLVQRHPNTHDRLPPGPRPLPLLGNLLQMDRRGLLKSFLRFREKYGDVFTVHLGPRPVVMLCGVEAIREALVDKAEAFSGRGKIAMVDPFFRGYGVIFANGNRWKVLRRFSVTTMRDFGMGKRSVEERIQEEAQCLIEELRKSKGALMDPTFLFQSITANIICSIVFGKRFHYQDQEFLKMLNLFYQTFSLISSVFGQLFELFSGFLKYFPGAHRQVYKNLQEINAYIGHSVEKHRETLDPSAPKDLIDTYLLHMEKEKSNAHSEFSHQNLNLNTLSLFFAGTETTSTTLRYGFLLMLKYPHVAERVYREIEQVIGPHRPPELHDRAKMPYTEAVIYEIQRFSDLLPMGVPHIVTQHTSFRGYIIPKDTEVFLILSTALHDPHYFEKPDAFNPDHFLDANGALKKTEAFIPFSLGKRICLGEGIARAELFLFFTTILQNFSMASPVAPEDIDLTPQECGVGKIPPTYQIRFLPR
How it was run: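 Recombinant protein, specific fluorescent substrate, read at 1 h post-dosing. Primary: single 10 uM, duplicate; follow-up: concentration series. Activity = signal loss vs acetonitrile baseline, with positive and negative controls on every plate.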

[9] = molecular target: human CYP2A6, CYP2A6 (gene 1548) (UniProt P11509); test: NVS_ADME_hCYP2A6: NovaScreen (NVS) CYP450-related Enzyme Activity (ADME) Assay for human CYP2A6 (AID 2283099; active means hit-call score of the fitted dose curve at least 0.9, where 1 is the maximum)
Chain of human CYP2A6, CYP2A6 (gene 1548) (P11509 whole entry, looked up): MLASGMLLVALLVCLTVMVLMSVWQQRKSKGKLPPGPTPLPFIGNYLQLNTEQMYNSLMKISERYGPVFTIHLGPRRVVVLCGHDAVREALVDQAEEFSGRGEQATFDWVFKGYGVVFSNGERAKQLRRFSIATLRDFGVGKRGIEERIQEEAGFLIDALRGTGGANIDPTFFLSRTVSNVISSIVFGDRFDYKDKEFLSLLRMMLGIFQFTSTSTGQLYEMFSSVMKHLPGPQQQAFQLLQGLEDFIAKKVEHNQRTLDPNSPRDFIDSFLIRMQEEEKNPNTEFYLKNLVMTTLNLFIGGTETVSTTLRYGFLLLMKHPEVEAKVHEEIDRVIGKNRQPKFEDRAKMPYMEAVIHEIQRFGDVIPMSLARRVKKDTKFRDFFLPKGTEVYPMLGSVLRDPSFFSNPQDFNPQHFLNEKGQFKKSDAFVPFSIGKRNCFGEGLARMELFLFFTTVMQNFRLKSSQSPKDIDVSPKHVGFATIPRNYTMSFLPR
Description: NVS_ADME_hCYP2A6 is a biochemical, single-readout assay that uses extracted gene-proteins from insect cells in a cell-free assay. Measurements were taken 0.5 hour after chemical dosing in a 96-well plate.NVS_ADME_hCYP2A6 is one of one assay component(s) measured or calculated from the NVS_ADME_hCYP2A6 assay. It is designed to make measurements of enzyme activity, a form of enzyme reporter, as detected with fluorescence intensity signals by Fluorescence technology.Data from the assay component NVS_ADME_hCYP2A6 was analyzed into 1 assay endpoint. This assay endpoint, NVS_ADME_hCYP2A6, was analyzed in the positive analysis fitting direction relative to Acetonitrile as the negative control and baseline of activity. Using a type of enzyme reporter, loss-of-signal activity can be used to understand changes in the enzymatic activity as they relate to the gene CYP2A6. Furthermore, this assay endpoint can be referred to as a primary readout, because this assay has produced multiple assay endpoints where this one serves a enzymatic activity function. To generalize the intended target to other relatable targets, this assay endpoint is annotated to the cyp intended target family, where the subfamily is xenobiotic metabolism.
Binding assays used specific radioligands (tritiated, iodinated) with non-radioactive competitive displacement ligands in agonist or antagonist protocols (as indicated) and various reference compounds and inhibitors to titrate specific binding to receptors and transporters. Most enzyme assays (CYPs, kinases, phosphatases, proteases, HDACs) used recombinant protein and specific substrates (fluorescence mostly, some colorimetric and radioactive) and inhibitors, followed by a biochemical separation of substrate and product. All assays for the biochemical HTS were initially run in duplicate at a single concentration (10 uM for CYP450 assays and 25 uM for all others). Assay-chemical combinations meeting a pre-defined threshold (e.g., 30% inhibition and other criteria defined below) were then run in singleton concentration-response format with maximum concentration of 20 uM for CYPs and 50 uM for all others. Each assay was run with positive and negative controls, and concurrent controls on every plate. The follow-up (secondary) screen tested active chemical-pairs in concentration series, as well as a few additional assays not tested in the primary screen, some selected negative inactives, and several cases re-run in the concentration series for confirmatory purposes.

[10] = molecular target: human CYP1A1, CYP1A1 (gene 1543) (UniProt P04798); test: NVS_ADME_hCYP1A1: NovaScreen (NVS) CYP450-related Enzyme Activity (ADME) Assay for human CYP1A1 (AID 2283100; active means hit-call score of the fitted dose curve at least 0.9, where 1 is the maximum)
Chain of human CYP1A1, CYP1A1 (gene 1543) (P04798 whole entry, looked up): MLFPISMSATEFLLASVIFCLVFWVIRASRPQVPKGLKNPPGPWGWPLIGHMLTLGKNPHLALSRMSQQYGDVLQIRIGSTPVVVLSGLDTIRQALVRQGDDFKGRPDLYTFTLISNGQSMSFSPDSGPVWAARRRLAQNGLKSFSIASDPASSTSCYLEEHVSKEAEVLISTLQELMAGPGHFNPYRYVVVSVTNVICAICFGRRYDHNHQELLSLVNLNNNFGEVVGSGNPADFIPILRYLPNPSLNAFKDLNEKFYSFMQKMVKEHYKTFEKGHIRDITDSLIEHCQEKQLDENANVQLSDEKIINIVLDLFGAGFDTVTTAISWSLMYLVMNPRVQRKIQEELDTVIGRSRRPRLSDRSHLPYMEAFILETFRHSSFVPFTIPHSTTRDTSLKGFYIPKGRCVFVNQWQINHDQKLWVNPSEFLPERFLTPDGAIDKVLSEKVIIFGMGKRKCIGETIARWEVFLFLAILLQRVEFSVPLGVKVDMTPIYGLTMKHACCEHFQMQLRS
How it was run: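 Cell-free fluorescence assay of recombinant human CYP1A1 activity with a specific substrate, read 1 h after dosing. Compounds were screened in duplicate at 10 uM, then hits tested in concentration-response up to 20 uM; acetonitrile served as baseline.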

Measured: AC50

Chain of E-selectin (Homo sapiens) (P16581 whole entry, looked up): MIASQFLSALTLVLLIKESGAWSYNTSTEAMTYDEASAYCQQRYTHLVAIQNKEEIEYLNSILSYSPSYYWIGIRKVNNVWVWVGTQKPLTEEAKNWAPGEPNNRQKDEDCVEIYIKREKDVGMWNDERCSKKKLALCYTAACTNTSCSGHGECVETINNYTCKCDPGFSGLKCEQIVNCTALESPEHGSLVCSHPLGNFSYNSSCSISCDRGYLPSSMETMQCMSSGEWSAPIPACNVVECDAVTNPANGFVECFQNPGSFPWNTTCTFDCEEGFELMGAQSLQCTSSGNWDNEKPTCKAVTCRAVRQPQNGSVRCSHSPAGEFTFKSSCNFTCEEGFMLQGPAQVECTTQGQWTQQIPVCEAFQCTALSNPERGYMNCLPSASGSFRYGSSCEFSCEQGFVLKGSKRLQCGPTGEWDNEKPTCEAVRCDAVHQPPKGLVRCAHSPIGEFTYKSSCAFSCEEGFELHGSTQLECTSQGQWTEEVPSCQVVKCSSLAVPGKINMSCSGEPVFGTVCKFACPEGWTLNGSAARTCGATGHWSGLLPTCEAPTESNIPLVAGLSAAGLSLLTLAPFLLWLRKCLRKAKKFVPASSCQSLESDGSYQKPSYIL

CCc1cccc(C)c1N(C(=O)CCl)C(C)COC (configuration not stated)
active: [8] 2.11 µM
not listed: [9] | [10]
inactive: all other assays above

CCC(CC)Nc1c([N+](=O)[O-])cc(C)c(C)c1[N+](=O)[O-]
inactive: [7]
active: [1] 22.7 µM | [2] 29.5 µM | [3] 29.2 µM | [4] 28.3 µM | [5] 28.9 µM | [6] 12.3 µM

S=C1NCCN1
active: [9] 3.94 µM
not listed: [8] | [10]
inactive: all other assays above

C#CC(C)(C)NC(=O)c1cc(Cl)cc(Cl)c1
active: [10] 2.56 µM
not listed: [8] | [9]
inactive: all other assays above

CNc1cnn(-c2cccc(C(F)(F)F)c2)c(=O)c1Cl
inactive: [2] | [5] | [6] | [7]
active: [1] 19.2 µM | [3] 7.99 µM | [4] 10.9 µM | [10] 6.11 µM

CCCCOC(=O)c1ccccc1C(=O)O
not listed: [8] | [9] | [10]
inactive: all other assays above

CCc1cccc(CC)c1N(COC)C(=O)CCl
active: [1] 14.2 µM | [5] 23.6 µM | [6] 20 µM | [8] 1.58 µM
inactive: [2] | [3] | [4]

CCOP(=S)(OCC)Oc1cc(C)nc(C(C)C)n1
not listed: [8] | [9] | [10]
inactive: all other assays above

CC1(C(=O)Nc2ccc(O)c(Cl)c2Cl)CCCCC1
inactive: [1] | [2] | [3] | [4] | [6]

CCCSP(=O)(OCC)SCCC
not listed: [8] | [9] | [10]
inactive: all other assays above

CON=C(C(=O)OC)c1ccccc1CON=C(C)c1cccc(C(F)(F)F)c1
active: [1] 2.08 µM | [2] 8.87 µM | [3] 1.59 µM | [4] 3.2 µM | [5] 3.9 µM | [6] 3.82 µM

CCCSP(=O)(OCC)Oc1ccc(Br)cc1Cl (configuration not stated)
active: [1] 25.5 µM | [2] 36.5 µM | [3] 32.9 µM | [4] 26.3 µM | [5] 29.3 µM | [6] 11.7 µM | [8] 11.3 µM

CNC(=O)ON=C(SC)C(=O)N(C)C
active: [5] 20 µM
not listed: [8] | [9] | [10]
inactive: all other assays above

CCOC(=O)CC(SP(=O)(OC)OC)C(=O)OCC (configuration not stated)
active: [8] 2.49 µM
inactive: all other assays above

Nc1c(Cl)cc([N+](=O)[O-])cc1Cl
active: [1] 10.1 µM | [9] 2.05 µM | [8] 3.48 µM
not listed: [7] | [10]
inactive: all other assays above

CSc1nc(NC(C)C)nc(NC(C)C)n1
active: [10] 6.84 µM
not listed: [8] | [9]
inactive: all other assays above

CCOP(=S)(OCC)Oc1ccc([N+](=O)[O-])cc1
active: [1] 32.8 µM | [5] 32.1 µM | [10] 3.28 µM | [8] 0.99 µM
not listed: [9]
inactive: all other assays above

CCOP(=O)(SC(C)CC)N1CCSC1=O (configuration not stated)
inactive: [1] | [2] | [3] | [5] | [6]

CN(C)C(=O)Nc1cccc(C(F)(F)F)c1
inactive: [1] | [2] | [3] | [4] | [5] | [6]

FC(F)C(F)(F)OCC(Cn1cncn1)c1ccc(Cl)cc1Cl (configuration not stated)
active: [1] 25.7 µM | [5] 23 µM | [6] 20 µM | [7] 2.15 µM | [8] 3.74 µM
inactive: [2] | [3] | [4] | [9]

C[Si](Cn1cncn1)(c1ccc(F)cc1)c1ccc(F)cc1
inactive: [2] | [3] | [6]
active: [1] 19.8 µM | [4] 16.8 µM | [5] 22.5 µM | [7] 3.78 µM | [9] 1.75 µM | [10] 3.27 µM | [8] 0.238 µM

CCOP(=O)(OCC)Oc1cc(C)nc(C(C)C)n1
not listed: [8] | [9] | [10]
inactive: all other assays above

CNC(=O)ON=C(C)SC
not listed: [8] | [9] | [10]
inactive: all other assays above

COP(=O)(NC(C)=O)SC (configuration not stated)
not listed: [8] | [9] | [10]
inactive: all other assays above

CCOP(=S)(OCC)SCCSCC
inactive: [1] | [2] | [3] | [4] | [5] | [6]

CC(C)[C@H](C(=O)O[C@H](C#N)c1cccc(Oc2ccccc2)c1)c1ccc(Cl)cc1
active: [1] 12.3 µM | [3] 4.84 µM | [5] 12 µM
inactive: [2] | [4] | [6] | [7]

CC(C)=CC1C(C(=O)OCN2C(=O)C3=C(CCCC3)C2=O)C1(C)C (configuration not stated)
active: [1] 14.4 µM | [2] 34.2 µM | [3] 26.1 µM | [5] 26.1 µM
inactive: [6]

CC(C1CC1)C(O)(Cn1cncn1)c1ccc(Cl)cc1 (configuration not stated)
active: [7] 5.27 µM | [8] 6.32 µM
not listed: [9] | [10]
inactive: all other assays above

C=C(C)[C@H]1Cc2c(ccc3c2O[C@@H]2COc4cc(OC)c(OC)cc4[C@@H]2C3=O)O1
inactive: [3] | [7] | [10]
active: [1] 4.05 µM | [2] 27.2 µM | [4] 1.61 µM | [5] 5.57 µM | [6] 5.52 µM

CCCCN(CC)c1c([N+](=O)[O-])cc(C(F)(F)F)cc1[N+](=O)[O-]
active: [1] 27.6 µM | [3] 24.4 µM | [5] 18.9 µM | [7] 1.93 µM
inactive: [2] | [4] | [6]

COc1ccc(C(=CC(=O)N2CCOCC2)c2ccc(Cl)cc2)cc1OC
active: [1] 5.93 µM | [2] 25 µM | [3] 9.07 µM | [4] 8.93 µM | [5] 12.9 µM | [7] 4.42 µM | [10] 6.61 µM
inactive: [6]

CC[C@H](C)[C@H]1O[C@]2(C=C[C@@H]1C)C[C@@H]1C[C@@H](C/C=C(\C)[C@@H](O[C@H]3C[C@H](OC)[C@@H](O[C@H]4C[C@H](OC)[C@@H](NC)[C@H](C)O4)[C@H](C)O3)[C@@H](C)/C=C/C=C3\CO[C@@H]4[C@H](O)C(C)=C[C@@H](C(=O)O1)[C@]34O)O2
inactive: [7]
active: [1] 4.95 µM | [2] 8.62 µM | [3] 2.6 µM | [4] 2.16 µM | [5] 1.69 µM | [6] 5.06 µM | [8] 8.42 µM

COP(=O)(OC)SCn1c(=O)oc2cc(Cl)cnc21
active: [1] 20 µM | [5] 12.2 µM | [6] 13.4 µM | [8] 9 µM
inactive: [2] | [3] | [4]

Reference: PubChem BioAssay (EPA / NIEHS)
